This is an account of results in ChEMBL document CHEMBL4888484, “Replenishing the malaria drug discovery pipeline: Screening and hit evaluation of the MMV Hit Generation Library 1 (HGL1) against asexual blood stage Plasmodium falciparum ,using a nano luciferase reporter read-out” (2022).

Among all 150,000 compounds or so, about 540 (0.36%) showed an effect of 50% or more. Many of the other results were omitted from the sample, so strong results are more common in it than they were.

For the experiment, the system named is Plasmodium falciparum. Description: Primary screen in NF54 nanoGlo assay, in single point, at 2uM, 72h; a lower Z score goes with more inhibition. In kind it is functional, Erythrocyte. The following applies: timepoint 72 hour.
One may read the % Inhibition as the relative decrease from the control value, in per cent. Take `CC(C)c1cc(=O)[nH]c(-n2nc(C3CC3)cc2NC(=O)c2ccc(F)c(F)c2)n1`: the “% Inhibition” value turned out to be 5% and the Z score is -0.72.

For `Cc1cc(CN(C)C(=O)[C@H]2CC(=O)N(c3ccccc3)C2)no1`, the “% Inhibition” value is on record as -3% and the Z score turned out to be 0.62.

`CCOC[C@@H](O)CN(Cc1c(-c2ccccc2)noc1N1CCC(C)CC1)CC1CC1`: the “% Inhibition” value is listed as 35% and the Z score was 0.79.

Take `Cc1noc(C)c1S(=O)(=O)Nc1ccc2c(c1)OC1(CCCC1)O2`: the “% Inhibition” value is reported as 5% and the Z score came out at -0.73.

With `Cc1ccc(Oc2nc(N3CCOCC3)nc3c2CN(S(=O)(=O)c2cccc(Cl)c2)CC3)cc1`, the “% Inhibition” value is recorded as 8% and the Z score is recorded as -1.2.

In the case of `CC(C)c1nc(C(=O)N[C@@H](C)C(N)=O)cs1`, the “% Inhibition” value is -9% and the Z score is recorded as 1.83.

Regarding `Clc1ccc(Cn2cc(CNCCCn3ccnc3)c3ccccc32)c(Cl)c1`, the “% Inhibition” value is recorded as 98% and the Z score is -10.9.

With `C[C@@]1(C(=O)NC2CCCCCCC2)Cn2c(ccc2-c2ccccc2)C(=O)N1Cc1ccco1`, the “% Inhibition” value is given as 7% and the Z score is given as -0.83.

As for `Cc1cc(C(=O)N(CC2CCC2)CC(F)(F)F)[nH]n1`, the “% Inhibition” value came to -10% and the Z score is 1.63.

`CCOCCC1CCN(C(=O)c2cccc(-n3cccn3)n2)CC1`: the “% Inhibition” value was -15% and the Z score came to 1.43.

As to `Cc1ccn2c(CN3CCN([C@H]4CCN(Cc5ccccc5)C4)CC3)c(C)nc2c1`, the “% Inhibition” value stood at 57% and the Z score is recorded as -7.67.

As for `O=C(CN1C=CCC=C1c1nc(-c2ccc(Br)cc2)cs1)c1ccccc1`, the “% Inhibition” value was determined as 65% and the Z score is given as -4.25.

As for `CN(C(=O)C(C)(C)Nc1ncc(C(F)(F)F)cc1Cl)c1ccc(Cl)cc1`, the “% Inhibition” value turned out to be 59% and the Z score is recorded as -7.64.

With `O=C(CC1CCC(F)(F)CC1)Nc1ccc2c(c1F)CCNC2`, the “% Inhibition” value was -13% and the Z score worked out at 1.83.

For the compound `C[C@@H](C(=O)Nc1ccc(F)cc1)N1CCC(NS(=O)(=O)c2cccs2)CC1`, the “% Inhibition” value stood at 32% and the Z score was -3.04.

Regarding `CCn1c(-n2nc(C)nc2[C@H]2CCS(=O)(=O)C2)nc2ccccc21`, the “% Inhibition” value is on record as 4% and the Z score came out at -0.76.

Take `Cc1cc(-c2cncc(CN3CCCCC3)c2)ccc1F`: the “% Inhibition” value is listed as 50% and the Z score is on record as -1.27.

As for `Cn1nc(-c2nc(-c3cccc(F)c3)no2)c2c1CCN(C(=O)c1ccccn1)C2`, the “% Inhibition” value is on record as 12% and the Z score is given as -1.38.

With `COc1cc(F)c(C(C)NC2C[C@@H]3COC[C@H]23)cc1OC` (some centres undefined), the “% Inhibition” value turned out to be -1% and the Z score was 0.15.

With `Cc1ccc(-n2ncc3c(N)c4c(nc32)CCCC4=O)cc1`, the “% Inhibition” value is reported as 12% and the Z score is on record as -2.26.

On to `CN(CC(=O)NCc1cccs1)c1nnc(N2CCCC2=O)s1`, for which the “% Inhibition” value is -2% and the Z score amounted to 0.36.

`c1ccc(C2=NN(c3ccc(-c4cc(-c5ccccc5)[n+](-c5ccccc5)c(-c5ccccc5)c4)cc3)[C@H](c3ccccc3)C2)cc1`: the “% Inhibition” value stood at 91% and the Z score is listed as -14.02.

With `CCc1cccc(Nc2nc3ccncc3n(C(C)C)c2=O)c1`, the “% Inhibition” value is on record as 1% and the Z score came to -0.13.

On to `FC(F)(F)[C@H]1CCCN(c2nc(-c3cccnc3)nc3ccccc23)C1`, for which the “% Inhibition” value amounted to 8% and the Z score is recorded as -0.64.

As for `COc1ccc(N(Cc2c(C)noc2C)Cc2c(C)noc2C)cc1`, the “% Inhibition” value came to -5% and the Z score was 0.44.

As to `CN(C)c1ccc(NC(=O)Cc2cnn(-c3ccccc3)c2)cn1`, the “% Inhibition” value is reported as -12% and the Z score is recorded as 1.6.

Consider `Clc1cccc(OC2CN(C[C@@H]3CCCN4CCCC[C@H]34)C2)c1`, for which the “% Inhibition” value was 3% and the Z score is given as -0.42.

As to `Cc1noc(C)c1CN1C(=O)NC2(CCCCC2)C1=O`, the “% Inhibition” value came to -2% and the Z score is listed as 0.32.

As to `CC(C)OCC(=O)Nc1ccn(CCCn2ccnc2)n1`, the “% Inhibition” value turned out to be -7% and the Z score was 1.24.

As for `CC1CC(N2CCCC(n3cnc4ccccc43)C2)CN1C` (centres undefined), the “% Inhibition” value is -5% and the Z score is 0.43.

Turning to `Cc1cc(CNC(=O)N[C@@H]2CCc3cc(F)ccc32)on1`, the “% Inhibition” value is recorded as -7% and the Z score turned out to be 0.96.

As to `CC[C@H](C)NC(=O)COc1ccc(Cl)cc1C(N)=O`, the “% Inhibition” value is -8% and the Z score is 0.84.

As to `O=C(NC[C@H]1CCCN1c1ccccc1)c1ccccc1Br`, the “% Inhibition” value came out at -13% and the Z score is 2.53.

In the case of `CC1CC(C(=O)N[C@@H](C)c2cnccn2)CC(C)(C)C1` (some centres undefined), the “% Inhibition” value is listed as 8% and the Z score turned out to be -0.99.

Consider `CC(NCC(O)COc1ccc2c(c1)OCO2)c1ccccc1` (centres undefined), for which the “% Inhibition” value was -9% and the Z score is on record as 1.69.

With `CCN1CCN(Cc2cc3cc4c(cc3nc2-c2ccc(Cl)cc2)OCO4)CC1`, the “% Inhibition” value stood at -10% and the Z score was determined as 1.95.

On to `COc1ccc(CN2C[C@H]3CC[C@@H](C2)N(C(=O)c2nc(C)c[nH]2)C3)cc1`, for which the “% Inhibition” value is recorded as -2% and the Z score amounted to 0.32.

For `O=C(c1cccc(C#Cc2ccccc2)c1)N1CCN(C(c2ccccc2)c2ccccc2)CC1`, the “% Inhibition” value is listed as -8% and the Z score came to 1.42.

Regarding `CCCc1cc(-c2nc(-c3ccc(-n4nc(C)cc4N)cc3)no2)n(C)n1`, the “% Inhibition” value is 71% and the Z score is -14.18.

Take `COc1cc(Cl)c(C)cc1NC(=O)c1nc2cc(C)c(C)cc2n(C)c1=O`: the “% Inhibition” value was 37% and the Z score is given as 0.48.

`CCc1cc(NC(=O)N[C@@H](C)c2nc(C(F)(F)F)no2)n(C)n1`: the “% Inhibition” value came to -7% and the Z score is listed as 1.

Take `CC1(C)C(NCC(O)COc2ccc(F)c(F)c2)[C@@H]2CCC[C@@H]21` (some centres undefined): the “% Inhibition” value is listed as 61% and the Z score is reported as -6.95.

Turning to `O=C1CCCN1Cc1ncnn1Cc1ccc2c(c1)OCO2`, the “% Inhibition” value was determined as -4% and the Z score is 0.57.

As for `c1cc(-c2ccc(N3CCNCC3)nn2)ccn1`, the “% Inhibition” value is 5% and the Z score is recorded as -1.03.

As for `O=C1c2cc(Nc3ccccc3)c3c4c(cc(Nc5ccccc5)c(c24)C(=O)N1c1ccccc1)C(=O)N(c1ccccc1)C3=O`, the “% Inhibition” value is recorded as 3% and the Z score is -0.42.

`Cc1nnc(NCc2ccc(-c3cccc(Cl)c3Cl)o2)n1C`: the “% Inhibition” value was -8% and the Z score turned out to be 0.79.

`CC(=O)Nc1ccc(-c2cc(-c3ccccc3)nc(-c3ccccc3)n2)cc1`: the “% Inhibition” value amounted to -14% and the Z score was 2.76.

Consider `O=C(Nc1cccnc1)c1ccc(-c2ccc(Cl)c(Cl)c2)o1`, for which the “% Inhibition” value turned out to be 64% and the Z score is -16.5.

Consider `Cc1cccc(OCC(O)CNC2C3CCCOC3C2(C)C)c1` (centres undefined), for which the “% Inhibition” value is -10% and the Z score is 0.93.

Regarding `COc1ccc2nc(O)c(C(=O)Nc3ccc4c(c3F)CCNC4)cc2c1`, the “% Inhibition” value was 99% and the Z score is -18.01.

As for `CCOc1cccc(C(=O)N[C@H]2CCN(Cc3ccccn3)C[C@@H]2O)c1`, the “% Inhibition” value is 2% and the Z score was -0.4.

In the case of `Cn1cnnc1CNC[C@H](O)c1ccc(Cl)cc1`, the “% Inhibition” value is on record as -8% and the Z score came out at 1.54.
